Screening data as filed in PubChem.
M1 ag = human M1 muscarinic receptor agonism | P11229 | activation, % at 3 µM | hit rate 0.33% among 360,000 | CHO-K1 hM1, Fluo-8 calcium fluorescence, agonist mode; 0% DMSO, 100% acetylcholine EC100;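 active = activation above the run's mean compound activation plus 3 SD, cut at about 16% in these data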;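 also: peak over basal fluorescence ratio within a 140 s kinetic read after compound addition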
Target sequence (P11229 whole entry, looked up): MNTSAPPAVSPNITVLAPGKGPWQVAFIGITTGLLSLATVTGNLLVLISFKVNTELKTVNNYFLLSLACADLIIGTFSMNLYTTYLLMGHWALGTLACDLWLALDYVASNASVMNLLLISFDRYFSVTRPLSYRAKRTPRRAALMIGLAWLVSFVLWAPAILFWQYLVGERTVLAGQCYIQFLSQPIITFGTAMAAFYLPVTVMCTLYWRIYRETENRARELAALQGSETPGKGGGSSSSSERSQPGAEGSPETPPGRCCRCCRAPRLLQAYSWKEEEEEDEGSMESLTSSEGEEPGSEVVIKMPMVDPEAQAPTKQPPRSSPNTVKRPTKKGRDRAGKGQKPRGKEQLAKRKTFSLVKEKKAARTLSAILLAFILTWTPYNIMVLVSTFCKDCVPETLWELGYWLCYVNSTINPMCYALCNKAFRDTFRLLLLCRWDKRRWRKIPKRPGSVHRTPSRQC
M1 ag parental = counter-screen for M1 agonists: effect in parental CHO-K1 cells; Fluo-8 calcium fluorescence; scaled to maximal ATP response, vehicle zero; activation, % at 3 µM; hit rate 0.48% among 360,000; AID 602248; in the data active = activation above about 15%;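 also: untransfected CHO-K1 host cells lacking M1 receptor as counterscreen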
CHRM1 PAM = human CHRM1 positive allosteric modulation | CHO-K1 hM1, Fluo-8 calcium fluorescence, ACh EC20; 0% = ACh EC20, 100% = maximal ACh | activation, % at 3 µM | P11229 | hit rate 0.088% among 360,000 | AID 588819; in the data active = activation above about 19%, passing the limit was not always enough
CHO-K1 Ca antag = M1 antagonist counterscreen hit in parental CHO-K1 cells; ATP-induced calcium, Fluo-8 fluorescence; inhibition, % at 3 µM; AID 602250; hit rate 0.6% among 360,000;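 active = inhibition above a per-plate cutoff, the plate's mean sample inhibition plus 3 SD, cut at about 24% in these data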;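 also: 0% = DMSO plus EC80 ATP and 100% = DMSO alone without ATP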
CHRM1 antagonist = antagonists of human M1 muscarinic receptor. CHO-K1 hM1, Fluo-8 calcium fluorescence, ACh EC80 antagonist. inhibition, % at 3 µM. P11229. hit rate 1.3% among 360,000. AID 588852;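 active = percent inhibition above its own plate's cutoff, namely the mean of that plate's compound wells plus 3 SD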;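 also: peak over basal fluorescence ratio during 140 s after agonist addition; 0% = ACh EC80 plus DMSO and 100% = DMSO alone without agonist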
CHO-K1 Ca PAM = nonselective activator or artifact in parental CHO-K1 calcium assay. ATP EC20, Fluo-8 calcium fluorescence; 0% at ATP EC20, 100% at ATP max. activation, % at 3 µM. AID 602247. hit rate 0.02% among 360,000;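 active = activation above the run cutoff, the mean activation of all test compounds plus 3 SD, cut at about 40% in these data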;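 also: peak over basal fluorescence ratio in a 140 s read after ATP addition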
* marks the source's active call; other numbers are inactive results. In the library only some 2.3% were active in any assay of this set; here they are far more common.

SMILES | M1 ag | M1 ag parental | CHRM1 PAM | CHO-K1 Ca antag | CHRM1 antagonist | CHO-K1 Ca PAM
COc1ccc(CNc2ccc(Cl)cc2)cc1Cn1ccnc1 | 17* | 4 | -1 | 7 | -2 | 18
CCCCCCN[C@H]1CCC2C3CC=C4C[C@@H](O)CC[C@]4(C)C3CC[C@@]21C (some centres undefined) | -4 | 5 | -30 | -11 | 90* | 14
COC(=O)C1CCCCN1C(=O)c1cc(COc2cccc3cccnc23)on1 (centres undefined) | -3 | 2 | 12 | 9 | -14 | 5
CC1CCN(C(=O)c2ccc(NS(=O)(=O)c3ccc4[nH]c(=O)[nH]c4c3)cc2)CC1 | -4 | 0 | 2 | 18 | -1 | -13
Cn1c(=O)c(NCCc2ccccc2)c2c3c(cccc31)C(=O)c1ccccc1-2 | 166* | 124* | -20 | 70* | 80* | -7
CCOC(=O)[C@@H]1[C@H]2COc3cc(OC)ccc3[C@@H]2N2C(=O)N(c3ccc(C(F)(F)F)cc3)C(=O)[C@@]12C | -7 | 0 | 3 | -13 | -2 | 20
COc1ccc(OC)c(NC(=O)Nc2ccc3[nH]ccc3c2)c1 | 5 | -1 | 15 | 59* | -8 | -8
CCNC(=O)C1(C)CCCN1C(=O)c1cc(C)on1 (centres undefined) | -1 | 0 | 7 | -9 | -13 | 14
O=[N+]([O-])c1cc(-n2cnnn2)ccc1N1CCC(Cc2ccccc2)CC1 | 0 | 0 | 3 | 25* | 8 | -3
Cc1csc(=O)n1CC(=O)Nc1nc2ccccc2s1 | -3 | 5 | 4 | -6 | -1 | 9
Cc1ccc(S(=O)(=O)Nc2ccc(S(=O)(=O)Nc3nccs3)cc2)c([N+](=O)[O-])c1 | -1 | 2 | 1 | -1 | -5 | 2
OC(CCCN1CCCCC1)(c1ccccc1)c1ccc(C(F)(F)F)cc1 (centres undefined) | -3 | 1 | -30 | 4 | 82* | -5
CN(c1ccccc1)S(=O)(=O)c1ccc(C(=O)NCc2ccccc2CN2CCCC2)cc1 | -6 | 17* | -16 | 10 | 21 | -13
CCc1ccc([C@@H]2C[C@H]3CN(Cc4ccccc4OC)C(=O)[C@]34CCCN24)cc1 | -12 | 1 | -29 | -13 | 47* | 15
Cc1cc(/C=C(\C#N)C(N)=O)c(C)n1-c1ccc(N2CCOCC2)c([N+](=O)[O-])c1 | 34* | 13 | -4 | 19 | 14 | 12
CCOc1ccc2noc3c2c1C(=O)c1ccccc1-3 | 22* | 13 | 0 | 2 | 6 | 19
CC(C)(C)OC(=O)NCc1ccc(CNC(=O)c2nc[nH]c2C(=O)NCc2ccccc2)cc1 | -2 | 2 | -5 | -12 | 9 | 6
COc1ccc2[nH]c3c(c2c1)CCN1C(=O)C(CC(=O)NCCCn2ccnc2)C[C@H](C(=O)N2CCCCC2)[C@@]31CCc1ccccc1 (some centres undefined) | -10 | 0 | 7 | 3 | -10 | 6
O=C(COC(=O)C1CC2CCCC(C1)C2=O)NNC(=O)c1ccc([N+](=O)[O-])cc1 (centres undefined) | 0 | 1 | 5 | 4 | -11 | -2
Cc1ccc(CN2CC(C(=O)N(C)CC(=O)Nc3cccc(F)c3)CC2=O)cc1 (centres undefined) | -4 | 0 | 6 | 0 | -7 | 2
CCc1ccc(OCCCCN(C)Cc2ccccc2)cc1 | -8 | 1 | -23 | 12 | 33* | 14
CCCCCC[N+](C)(C)CCSSCC[N+](C)(C)CCCCCC | -8 | 1 | 10 | -14 | -9 | 24
CC(=O)N1CCN(C(=O)c2cccc(S(=O)(=O)NCc3ccccc3)c2)CC1 | -1 | 1 | 11 | -5 | -11 | 14
CCCC(=O)Nc1cc(C(=O)N(C)CC(OC)OC)ccc1S(=O)(=O)c1ccc(C)cc1 | -5 | 1 | 7 | -16 | -14 | -21
Cc1ccc(CNC(=O)c2ccc(N3CCC4(CC3)CC(c3ccccc3)=NO4)c(N)c2)cc1 | -1 | 0 | -3 | 17 | 7 | -12
SMILES | M1 ag | M1 ag parental | CHRM1 PAM | CHO-K1 Ca antag | CHRM1 antagonist | CHO-K1 Ca PAM
COc1ccccc1N1CCN(C(=O)c2ccc(CS(=O)(=O)c3ccccc3OC)o2)CC1 | 17* | 4 | -3 | 12 | 12 | 5
CCC1CCCCN1CCCNC(=O)C1CCC(CNS(=O)(=O)c2c(C)cc(C)cc2C)CC1 (centres undefined) | -6 | 0 | -21 | 24* | 63* | -18
CCOC(=O)c1[nH]c2ccc(Br)cc2c1NC(=O)CCN1CCCC(C)(C)C1 | -8 | 0 | -20 | 7 | 90* | -7
Cc1ccccc1Nc1nc(N)nc(CSc2nc3ccccc3c(=O)n2C)n1 | 8 | 18* | -13 | 29* | 31 | -2
C=CCc1cccc(/C=N/NC(=O)c2ccccc2OC)c1O | -8 | 1 | -3 | 1 | -2 | 12
Oc1cc(-c2cccnc2)cc2cccnc12 | -4 | -1 | -1 | 72* | 4 | -19
C#CCOCCOCCOCCNc1nc(N2CCN(C(=O)CCCCCCCCCCNC(=O)[C@H]([C@@H](C)CC)n3cc(CCCCCN)nn3)CC2)nc(N2CCN(C(=O)CCCCCCCCCCNC(=O)[C@H](CCCCN)n3cc(CCCC(=O)O)nn3)CC2)n1 | 18* | 6 | -8 | -10 | 3 | 6
Clc1ccc(OCCN2CCN(c3ncnc4sccc34)CC2)cc1 | -2 | 7 | -15 | 34* | 25* | -4
CN1CCN(c2ccc(S(=O)(=O)N3CCCCC3)cc2NC(=O)COc2ccc([N+](=O)[O-])cc2)CC1 | -4 | 0 | -13 | 20 | 32* | -22
CN(C(=O)COC(=O)c1c2c(nc3ccccc13)CCCC2)c1c(N)n(Cc2ccccc2)c(=O)[nH]c1=O | -3 | 0 | 6 | 0 | -7 | 1
CCC1C(C#N)=C(SCC(N)=O)NC2=C1C(=O)CC(C)(C)C2 (centres undefined) | -3 | 1 | 6 | -7 | -7 | 10
O=C1C=C(NC(=O)Nc2ccc(Cl)c(Cl)c2)CCC1 | 1 | 7 | -12 | 30* | 13 | -2
COCCCC1CCN(C(=O)C2CCC(=O)N(CCc3cccc(F)c3)C2)CC1 (centres undefined) | -1 | 1 | 4 | -10 | -3 | 8
O=C1N[C@H]2CC=C[C@H]2Nc2ccccc21 | -1 | 1 | 11 | -29 | -21 | 13
CCCCCn1c2c(c(=N)c3ccccc31)CCC2 | -8 | 1 | 5 | -6 | -2 | 14
COc1ccc(C(=O)OCCc2sc[n+](CC(=O)c3ccccc3)c2C)cc1 | -11 | 1 | -32 | 1 | 69* | -16
COc1ccc(NC(=O)[C@@H]2[C@@H]3C(=O)N(C4CCCCC4)C(=O)[C@@H]3C3c4ccccc4C=CN32)cc1 (some centres undefined) | 65* | 0 | -16 | 6 | 25* | 10
